Data on 41 compounds can be found in ChEMBL document CHEMBL4888484, “Replenishing the malaria drug discovery pipeline: Screening and hit evaluation of the MMV Hit Generation Library 1 (HGL1) against asexual blood stage Plasmodium falciparum ,using a nano luciferase reporter read-out” (2022).

Each structure is given as a SMILES string. About 540 (0.36%) of roughly 150,000 compounds showed an effect of 50% or more. For the sample, strong results were picked, then their nearest neighbours and some compounds at random.

The subject of the assay is Plasmodium falciparum. Put plainly: Primary screen in NF54 nanoGlo assay, in single point, at 2uM, 72h; a lower Z score goes with more inhibition. It counts as functional, Erythrocyte. Conditions: timepoint 72 hour.
Consider `N[C@H]1C[C@@H](c2cc(N3CCN(C4CCCCC4)CC3)nc(N3CCCC3)n2)C1`, for which the “% Inhibition” value amounted to 56% and the Z score is -8.12.
In the same order, the values of `O=C(NCCOc1ccccc1)NCCOc1ccccc1` are 1% and -0.22.
As for `NC(=O)[C@@H]1CN(Cc2ccc(-c3ccc(Cl)cc3)s2)CCO1`, the “% Inhibition” value is -11% and the Z score is on record as 1.78.
In the same order, the values of `CN1CC[C@H](CN(C)Cc2ccc3cc(O)ccc3c2)C1` are 56% and -7.71.
On to `O=C(c1n[nH]c2c1CCCCCC2)N1CCC(c2nc(C3CCOCC3)no2)CC1`, for which the “% Inhibition” value is listed as -3% and the Z score is 0.4.
For `COC(=O)[C@H](CS(=O)(=O)Nc1cc(C)n(C)n1)c1ccccc1` the same measures were 3% and -0.46.
For `O=C(Cc1ccc(N(Cc2cccc(F)c2)C(=O)c2cccc(F)c2)cc1)NCCN1CCCC1` the same measures were 3% and -0.41.
`COCc1ccc(CNCc2cc3cc(Cl)c(Cl)cc3[nH]2)cc1`: the “% Inhibition” value is -13% and the Z score is reported as 1.44.
For `COc1ccccc1-c1cn[nH]c1-c1ccc(OCc2cc(C)ccc2C)cc1O` the same measures were 0% and 0.
In the same order, the values of `O=C(NC1CCCCC1)c1nn(-c2ccc(F)cc2)c2ccccc2c1=O` are -15% and 2.13.
In the same order, the values of `COc1cc2ncc3c(-c4ccc(C)c(C)c4)n[nH]c3c2cc1OC` are 51% and -4.04.
Consider `CCn1c(-n2nc(C)nc2[C@H]2CCS(=O)(=O)C2)nc2ccccc21`, for which the “% Inhibition” value is 4% and the Z score was -0.76.
In the same order, the values of `Cc1ccc[n+](CC2OCc3ccccc3CO2)c1` are 5% and -0.68.
In the same order, the values of `CC(c1ccccc1)N1C(=O)c2ccccc2C1c1c[nH]c2ccccc12` (configuration not stated) are 43% and -5.38.
For `CC1CC(C(=O)NCCCn2cn[nH]c2=O)CC(C)(C)C1` (configuration not stated) the same measures were 0% and 0.05.
On to `Fc1cc(Cl)ccc1OC[C@@H]1CCCN2CCCC[C@H]12`, for which the “% Inhibition” value was 17% and the Z score turned out to be -2.29.
In the same order, the values of `Cn1nc(-c2nc(-c3ccc(F)cc3)no2)c2c1CCN(C(=O)c1cccc(Cl)c1)C2` are 66% and -7.55.
In the same order, the values of `Cc1cc2nc[nH]c2c(NC(=O)CCc2cc3n(n2)CCNC3)c1C` are -7% and 1.44.
For `O=C(c1ccccc1Oc1ccccc1)N1CCO[C@]2(CNCCOC2)C1` the same measures were 5% and -0.96.
In the case of `O=C(Cn1nccn1)N1CCN(Cc2ccc3c(c2)OCO3)CC1`, the “% Inhibition” value is 2% and the Z score was determined as -0.28.
Regarding `O=C(NCCc1ccccc1)NC1CCCC1`, the “% Inhibition” value amounted to -11% and the Z score was 2.11.
In the same order, the values of `O=c1nc2n(nc1-c1ccc(F)cc1)C1(CCCC1)Nc1ccccc1-2` are -9% and 0.98.
As for `COc1ccc(CN(Cc2nnn(C)n2)C2CCCCC2)cc1OC`, the “% Inhibition” value turned out to be -7% and the Z score was 1.05.
In the same order, the values of `CNC(=O)[C@@H]1C[C@H](Oc2ccccc2)CN1S(C)(=O)=O` are -12% and 1.64.
For `O=C(Nc1cccc(CNc2nc3ccccc3o2)c1)c1ccccn1` the same measures were -13% and 1.61.
Take `CCc1ccc(CN2CCC[C@H](CNC(=O)c3ccc[nH]3)C2)nc1`: the “% Inhibition” value was -4% and the Z score is on record as 0.44.
As for `OC1CCC(NC(=NC2CC2)NCc2ccccc2F)CC1` (configuration not stated), the “% Inhibition” value is -9% and the Z score stood at 1.4.
In the same order, the values of `Cc1nn(-c2nc3ccccc3[nH]2)c2c1[C@@H](c1c(C)sc3ccccc13)CC(=O)N2` are 4% and -0.46.
In the same order, the values of `Cc1ccc(CN2CCN(CC(=O)Nc3cc(C)on3)C(=O)C2=O)cc1` are 0% and -0.03.
In the same order, the values of `CCN(C(=O)c1nn(C)c2ccc(C)cc12)[C@H]1COC[C@@H]1O` are 5% and -1.
As to `CCS(=O)(=O)N1CCC(N2C(=O)[C@@H]3CC[C@@H](c4ccccc4)N3C2=O)CC1`, the “% Inhibition” value was determined as 42% and the Z score is given as 0.94.
For `CN1CCN(c2nc3c(c(Oc4cccc(F)c4)n2)CN(S(=O)(=O)c2cccc(Cl)c2)CC3)CC1` the same measures were -5% and 0.66.
For `Cc1c(C)c2ccc(NC(=O)c3cc4ccccc4o3)cc2[nH]c1=O` the same measures were 93% and -7.22.
With `Cc1nc(CNC[C@H](O)c2ccc(Cl)c(F)c2)cs1`, the “% Inhibition” value was 10% and the Z score was found to be -1.19.
In the same order, the values of `Cc1nn(C)c2nc(OCC(=O)NC(C)(C)C)cc(C(F)(F)F)c12` are -8% and 0.92.
Turning to `CCn1cc(-c2n[nH]cc2C(=O)N2CCN(CC(C)C)C(=O)C2)cn1`, the “% Inhibition” value is recorded as 3% and the Z score was -0.32.
In the same order, the values of `O=C(Cn1nnc2ccccc21)N(Cc1cccnc1)C1(C(=O)Nc2ccc3c(c2)OCO3)CCCCC1` are 36% and -0.52.
In the same order, the values of `CC(C)Nc1nc2nonc2n2cnnc12` are 77% and -8.71.
In the same order, the values of `CC(C)(C)OC(=O)NCc1cccnc1NC(=O)Cc1ccoc1` are 10% and -1.94.
Take `Cc1ccc(CNC(=O)NCC(=O)N2CCC=C(F)C2)cc1`: the “% Inhibition” value came out at 0% and the Z score is 0.03.
For the compound `Cc1cc(C)cc(NC(=O)Cn2ccc3ccc(-c4nnc(C)o4)cc32)c1`, the “% Inhibition” value is 2% and the Z score was -0.2.
